# Test results from PubChem BioAssay (NCATS).
# Results filed as inconclusive are left out. Calls of active or inactive are those of the source. Unless noted, no rule for the calls is given here.
# Experiments:
# [1] = qHTS profiling of the MIPE4 collection as inhibitors of Plasmodium falciparum (3D7) proliferation (AID 743344);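 also: scaled between DMSO vehicle wells and 0.29 µM artemisinin as full inhibition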; details: P. falciparum 3D7 in erythrocytes, SYBR Green DNA fluorescence, 72 h; at 28.5 µM unless noted
# In short: (§1)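 Parasite DNA was quantified by SYBR Green I fluorescence (ex 485, em 535 nm) after overnight lysis in saponin/Triton buffer at room temperature. Cultures at 0.3% parasitemia and 2.5% hematocrit were first exposed to compound for 72 h at 37 C; signals were normalised to artemisinin (0.29 uM) and vehicle wells.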
# [2] = qHTS profiling of the MIPE4 collection as inhibitors of Plasmodium falciparum (DD2) proliferation (AID 743345); details: P. falciparum Dd2 in erythrocytes, SYBR Green DNA, 72 h; at 28.5 µM unless noted
# In short: as §1
# [3] = qHTS profiling of the MIPE4 collection as inhibitors of Plasmodium falciparum (DD2) proliferation (Rep 2) (AID 743346); details: P. falciparum Dd2 in erythrocytes, SYBR Green DNA, 72 h; at 28.5 µM unless noted
# In short: as §1
# [4] = qHTS profiling of the MIPE4 collection as inhibitors of Plasmodium falciparum (HB3) proliferation (AID 743347);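 also: plate controls were DMSO vehicle wells for no effect and artemisinin wells for full effect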; details: P. falciparum HB3 in erythrocytes, SYBR Green DNA, 72 h; at 28.5 µM unless noted
# In short: as §1
# [5] = High-throughput drug toxicity screening in the BPDCN cell line Gen2.2 (AID 1224824); details: Gen2.2 BPDCN cells; at 45.8 µM (top of the series) unless noted;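 also: cells exposed to compounds for 48 h before reading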
# In short: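 Readout is ATP luminescence from Gen2.2 cells after two days of drug exposure in serum-containing medium at 37 °C. Values express percent activity, with vehicle defining full signal and 9.2 uM bortezomib defining zero.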
# [6] = High-throughput drug toxicity screening in the BPDCN cell line Cal-1 (AID 1224825); details: Cal-1 BPDCN cell viability, qHTS; at 45.8 µM (top of the series) unless noted
# In short: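 Percent activity derived from CellTiter-Glo luminescence, scaling DMSO to 100% and 9.2 uM final bortezomib to 0%. BPDCN Cal-1 cells (500/well, RPMI plus 10% FBS) incubated with compounds 48 hours at 37C before reading.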
# [7] = qHTS assay for measurement of the activity of small molecule inhibitors on Zika virus induced Caspase-3 activity in human iPSC derived neural progenitor cells (hNPCs) (AID 1224857; active = well fitted curve in the direction sought with a large enough effect; an effect the other way counts as inactive or inconclusive; also: nearly all actives have a fitted effect of over 65% in size; also: potency is read from the fitted curve at half-maximal effect)
# In short: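 Caspase-3/7 induction by a 6-hour ZIKV infection was quantified with a luminescent Caspase-Glo 3/7 reagent incubated 30 minutes at room temperature. Compounds were preincubated with hNPCs for 1 hour; inhibition was calculated against uninfected and infected control wells.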
# [8] = qHTS assay for measurement of the activity of small molecule inhibitors on Zika virus induced Caspase-3 activity in human astrocytoma cells (AID 1224859; active = well fitted curve in the direction sought with a large enough effect; an effect the other way counts as inactive or inconclusive;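 also: plate controls were ZIKV-infected untreated cells for no effect and uninfected cells for full effect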)
# In short: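 In SNB-19 cells plated at 250 cells/well and grown 16-20 h, compounds were applied 1 h before ZIKV (2 FFU/cell). Six hours later caspase-3/7 luminescence was recorded.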
# [9] = qHTS profiling for inhibitors of Plasmodium falciparum (HB3) proliferation (AID 743324; active = well fitted curve in the direction sought with a large enough effect; an effect the other way counts as inactive or inconclusive;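 also: 100% = DMSO vehicle wells and 0% = artemisinin-treated control wells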); details: Plasmodium falciparum HB3 blood-stage proliferation; at 28.7 µM (top of the series)
# In short: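 SYBR Green fluorescence (485 ex/535 em) of lysed cultures, incubated overnight at room temperature in the dark, quantifies parasite DNA. Infected erythrocytes at 0.3% parasitemia and 2.5% hematocrit were exposed 72 h; values normalized to DMSO and 0.29 uM artemisinin controls.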
# [10] = Identifying Small Molecule Inhibitors of Pancreatic Cancer Stem Cells (SN12C, Adherent) (AID 1259358; active = well fitted curve in the direction sought with a large enough effect; an effect the other way counts as inactive or inconclusive;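 also: potency is read from the fitted curve at half-maximal effect; cell survival measured after 48 h of compound exposure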)
# In short: (§2)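 Pre-formed 14-day tumor spheroids or adherent cells dosed and incubated 48 h, 37C, 5% CO2. Viability assessed by CellTiter-Glo.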
# [11] = Identifying Small Molecule Inhibitors of Pancreatic Cancer Stem Cells (A278, Adherent) (AID 1259361; active = well fitted curve in the direction sought with a large enough effect; an effect the other way counts as inactive or inconclusive;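 also: viability read after 48 h compound exposure; nearly all actives have a fitted effect of over 35% in size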)
# In short: as §2
# [12] = qHTS Screen of the MIPE 4.0 Collection Against Ewings Sarcoma (RDES) (AID 1259252; active = well fitted curve in the direction sought with a large enough effect; an effect the other way counts as inactive or inconclusive;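 also: 100% = DMSO-treated cells and 0% = medium-only wells without cells; nearly all actives have a fitted effect of over 35% in size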)
# In short: (§3)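 Cells plated in serum-containing RPMI (5% FBS) and treated with compound dilutions for 48 h. Readout luminescent viability; normalization relied on vehicle (no inhibition) and media-only columns (full inhibition).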
# [13] = qHTS Screen of the MIPE 4.0 Collection Against Ewings Sarcoma (TC71) (AID 1259253; active = well fitted curve in the direction sought with a large enough effect; an effect the other way counts as inactive or inconclusive;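 also: 100% = DMSO-treated cells and 0% = medium-only wells without cells; nearly all actives have a fitted effect of over 40% in size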)
# In short: as §3
# [14] = qHTS Screen of the MIPE 4.0 Collection Against Ewings Sarcoma (EW8) (AID 1259255; active = well fitted curve in the direction sought with a large enough effect; an effect the other way counts as inactive or inconclusive;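 also: 100% = DMSO-treated cells and 0% = medium-only wells without cells; nearly all actives have a fitted effect of over 35% in size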)
# In short: as §3
# [15] = qHTS Screen of the MIPE 4.0 Collection Against Ewings Sarcoma (TC32) (AID 1259256; active = well fitted curve in the direction sought with a large enough effect; an effect the other way counts as inactive or inconclusive;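 also: 100% = DMSO-treated cells and 0% = medium-only wells without cells; nearly all actives have a fitted effect of over 45% in size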)
# In short: as §3
# [16] = qHTS assay to identify small molecule inhibitors of chordoma cells - UCH-1 (AID 1259355; active = well fitted curve in the direction sought with a large enough effect; an effect the other way counts as inactive or inconclusive; also: % is scaled to controls: 0 for no effect and ±100 for the full control effect; nearly all actives have a fitted effect of over 55% in size)
# In short: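 800 cells/well, overnight attach; compounds pinned at 15 concs, then auranofin/camptothecin/doxorubicin/rubitecan/topotecan combo added; 48hr 37 C, 5% CO2; CellTiter-Glo, 30min RT, luminescence.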
# [17] = qHTS assay to identify small molecule inhibitors of chordoma cells - UCH-2 (AID 1259356; active = well fitted curve in the direction sought with a large enough effect; an effect the other way counts as inactive or inconclusive; also: % is scaled to controls: 0 for no effect and ±100 for the full control effect)
smiles,measurement,setting,value
O=C(NCc1ccncc1)C12C[C@H]3C[C@@H](C1)CC(c1ccc(Cl)cc1)(C3)C2,"parasite growth, % of DMSO control",[1],20%
same,"parasite growth remaining, % of DMSO control (lower = more inhibition)",[2],93.6%
same,"parasite growth, % of control (lower = inhibition)",[3],26%
same,"growth, % of control",[4],42.3%
same,"cell viability, % of control (lower = more cytotoxic)",[5],16.2%
same,viability (% of control),[6],11.3%
same,Potency,[7],inactive
same,Potency,[8],inactive
CN(C)Cc1cccc(N=C(c2ccccc2)c2c(O)[nH]c3cc(C(=O)N(C)C)ccc23)c1,"parasite growth, % of DMSO control",[1],16.4%
same,"parasite growth remaining, % of DMSO control (lower = more inhibition)",[2],30.5%
same,"growth, % of control",[4],36.3%
same,"cell viability, % of control (lower = more cytotoxic)",[5],6.16%
same,viability (% of control),[6],6.94%
same,Potency,[7],inactive
same,Potency,[8],inactive
CC1(C)CCC[C@@]2(C)[C@@H]1CC[C@@]1(C)OC(=O)C[C@H]21,"parasite growth, % of DMSO control",[1],81.6%
same,"parasite growth remaining, % of DMSO control (lower = more inhibition)",[2],136%
same,"parasite growth, % of control (lower = inhibition)",[3],56.5%
same,"growth, % of control",[4],64.8%
same,"cell viability, % of control (lower = more cytotoxic)",[5],95%
same,viability (% of control),[6],102%
same,Potency,[7],inactive
same,Potency,[8],inactive
OC[C@H]1O[C@@H](Oc2cc(O)cc(C=Cc3ccc(O)cc3)c2)[C@H](O)[C@@H](O)[C@H]1O,"parasite growth, % of DMSO control",[1],82.6%
same,"parasite growth, % of control (lower = inhibition)",[3],77.5%
same,"growth, % of control",[4],83.3%
same,"cell viability, % of control (lower = more cytotoxic)",[5],71.3%
same,viability (% of control),[6],60.5%
same,Potency,[7],inactive
same,Potency,[8],inactive
COc1cccc2c1CCCC2CCCN1CCN(C2CCCCC2)CC1 (stereo not given),"remaining proliferation (% of control), lower = more inhibition",[9],1.97%
same,"parasite growth, % of DMSO control",[1],6.86%
same,"parasite growth remaining, % of DMSO control (lower = more inhibition)",[2],54.8%
same,"parasite growth, % of control (lower = inhibition)",[3],16.3%
same,"growth, % of control",[4],5.02%
same,"cell viability, % of control (lower = more cytotoxic)",[5],165%
same,viability (% of control),[6],11.1%
same,Potency,[7],inactive
same,Potency,[8],inactive
same,Potency,[10],16.6 µM (active)
same,IC50 (viability decrease),[11],16.6 µM (active)
NC(=O)c1cccc(-c2cc(Nc3ccc(OC(F)(F)F)cc3)ncn2)c1,"parasite growth remaining, % of DMSO control (lower = more inhibition)",[2],63.7%
same,"parasite growth, % of control (lower = inhibition)",[3],23%
same,"growth, % of control",[4],8.8%
same,"cell viability, % of control (lower = more cytotoxic)",[5],370%
same,viability (% of control),[6],77.2%
same,Potency,[7],inactive
same,Potency,[8],inactive
CCn1cc(C(=O)O)c(=O)c2ccc(C)nc21,"cell viability, % of control (lower = more cytotoxic)",[5],120%
same,viability (% of control),[6],113%
same,Potency,[8],inactive
same,Potency,[12],inactive
same,Potency,[13],inactive
same,Potency,[14],inactive
same,Potency,[15],inactive
same,Potency,[16],inactive
same,outcome,[17],inactive
NC1CCC(Nc2nc(Nc3ccc(C(=O)N4CCCCC4)cc3)c3ncn(-c4cccc(F)c4)c3n2)CC1 (stereo not given),"parasite growth, % of DMSO control",[1],113%
same,"parasite growth, % of control (lower = inhibition)",[3],47.7%
same,"growth, % of control",[4],71.8%
same,"cell viability, % of control (lower = more cytotoxic)",[5],208%
same,viability (% of control),[6],101%
same,Potency,[7],16.6 µM (active)
same,Potency,[12],inactive
same,Potency,[13],inactive
same,Potency,[14],inactive
same,Potency,[15],inactive
CC(=O)O[C@]1(C(C)=O)CC[C@@H]2[C@@H]3C[C@H](C)C4=CC(=O)CC[C@]4(C)[C@H]3CC[C@@]21C,"parasite growth remaining, % of DMSO control (lower = more inhibition)",[2],89%
same,"parasite growth, % of control (lower = inhibition)",[3],22%
same,"growth, % of control",[4],16.6%
same,"cell viability, % of control (lower = more cytotoxic)",[5],75.1%
same,viability (% of control),[6],95.7%
same,Potency,[7],inactive
same,Potency,[8],inactive
CCn1c(C(=O)N(C2CC2)C2CC2)cc2c3c(ncn3C)c(Nc3cc(C)n(C)n3)nc21,"parasite growth, % of control (lower = inhibition)",[3],23.5%
same,"cell viability, % of control (lower = more cytotoxic)",[5],144%
same,viability (% of control),[6],90.8%
same,Potency,[7],inactive
same,Potency,[8],inactive
O=C(CCN1CCN(C(=O)OCc2cc(Cl)cc(Cl)c2)CC1)c1ccc2[nH]c(=O)oc2c1,"parasite growth, % of DMSO control",[1],101%
same,"parasite growth remaining, % of DMSO control (lower = more inhibition)",[2],103%
same,"parasite growth, % of control (lower = inhibition)",[3],85%
same,"growth, % of control",[4],105%
same,"cell viability, % of control (lower = more cytotoxic)",[5],231%
same,viability (% of control),[6],115%
same,Potency,[7],20.9 µM (active)
same,Potency,[12],inactive
same,Potency,[13],inactive
same,Potency,[14],inactive
same,Potency,[15],inactive
